Laboratory results as given in PubChem BioAssay (NCATS).
Inconclusive results are not listed. Active and inactive are the calls of the source. Unless noted, calls come from the whole dose curve; as a rule, active = well fitted curve in either direction with a large enough effect (not every such curve was filed as active); inconclusive = small, poorly fitted or top-dose-only effect, or another doubt; inactive = flat fitted curve, though single readings scatter.

Legend:
[1] = molecular target: Lysosomal acid glucosylceramidase (Homo sapiens) (UniProt P04062); assay: Glucocerebrosidase-p2 (AID 348; in the data active = potency below about 10 µM; note: potency is the fitted concentration of half-maximal effect); settings: purified GBA, blue fluorogenic substrate, 40 min
Sequence of Lysosomal acid glucosylceramidase (Homo sapiens) (P04062 whole entry, looked up): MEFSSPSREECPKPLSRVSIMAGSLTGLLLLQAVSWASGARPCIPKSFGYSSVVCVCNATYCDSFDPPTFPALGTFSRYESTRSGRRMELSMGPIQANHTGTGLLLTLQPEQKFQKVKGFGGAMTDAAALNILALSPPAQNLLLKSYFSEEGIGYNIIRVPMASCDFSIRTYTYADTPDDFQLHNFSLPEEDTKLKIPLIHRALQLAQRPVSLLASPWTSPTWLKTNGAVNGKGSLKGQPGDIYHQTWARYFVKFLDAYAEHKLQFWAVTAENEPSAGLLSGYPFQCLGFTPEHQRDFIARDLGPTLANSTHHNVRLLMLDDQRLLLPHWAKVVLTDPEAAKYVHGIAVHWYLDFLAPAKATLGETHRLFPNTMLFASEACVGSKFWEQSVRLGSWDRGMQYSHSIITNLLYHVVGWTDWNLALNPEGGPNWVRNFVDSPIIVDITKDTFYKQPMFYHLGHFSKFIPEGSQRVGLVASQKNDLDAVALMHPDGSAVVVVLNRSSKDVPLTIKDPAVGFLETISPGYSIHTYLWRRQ
In short: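 Compounds titrated from 0.6 nM upwards against 0.2 nM enzyme in pH 5.9 citric acid/KH2PO4, taurocholate, tween-20; blue fluorogenic substrate 80 uM, 40 min room temperature, stopped and read Ex 365/Em 440 for AC50.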

[2] = AP1 Signaling Pathway (AID 357); settings: ME-180 AP-1-bla reporter, EGF-induced, beta-lactamase ratio, 5 h; at 7.69 µM (top of the series) unless noted;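 note: ME-180 reporter cells stimulated with EGF at its EC50 level; % is set by controls: 0 for no effect and ±100 for the full control effect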
In short: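 Titration-series screen for positive or negative modulators of EC50 EGF-induced signaling in ME-180 cells carrying an AP-1-driven beta-lactamase reporter. After 5 hours at 37 degrees Celsius, CCF4 460nm/530nm emission ratio gave %Activity; AC50 values derived.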

[3] = NFAT Signaling Pathway (AID 444); settings: Jurkat NFAT-bla M1, carbachol, beta-lactamase ratio, 5 h; at 7.69 µM (top of the series) unless noted;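 note: carbachol stimulus at about its EC50 of 1 µM final; % is set by controls: 0 for no effect and ±100 for the full control effect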
In short: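 Jurkat cells with NFAT-driven β-lactamase reporter and co-expressed M1 receptor, stimulated with carbachol (final 1 uM, ~EC50), compound titration, 5 h at 37 °C. CCF4 loaded 1 h at RT; 460/530 nm ratio gave %activity and AC50.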

[4] = Stat Signaling Pathway (AID 446); settings: ME-180 SIE beta-lactamase reporter, IL-6 stimulated, 5 h; at 7.69 µM (top of the series) unless noted;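 note: ME-180 cervical cancer cells given 40 pM IL-6 alongside compound; SIE-controlled beta-lactamase reporter measured as 460/530 nm FRET emission ratio; % is set by controls: 0 for no effect and ±100 for the full control effect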
In short: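 Reporter line: ME-180 cervical carcinoma, SIE-beta-lactamase. Treatment: compound with 40 pM IL-6, 5 hrs, 37 C, in low-serum OPTI-MEM with 10 mM HEPES pH 7.3. Detection: 460/530 nm fluorescence.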

[5] = molecular target: Glucocorticoid receptor (Homo sapiens) (UniProt P04150); assay: GR-GFP Redistribution (AID 450;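 active = compounds whose dose series gives a full or clear partial fitted curve of increased nuclear translocation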; note: potency is the fitted concentration of half-maximal effect); settings: U2OS GR-GFP nuclear translocation, laser cytometry, 2 h
Sequence of Glucocorticoid receptor (Homo sapiens) (P04150 whole entry, looked up, the tested form may be a part): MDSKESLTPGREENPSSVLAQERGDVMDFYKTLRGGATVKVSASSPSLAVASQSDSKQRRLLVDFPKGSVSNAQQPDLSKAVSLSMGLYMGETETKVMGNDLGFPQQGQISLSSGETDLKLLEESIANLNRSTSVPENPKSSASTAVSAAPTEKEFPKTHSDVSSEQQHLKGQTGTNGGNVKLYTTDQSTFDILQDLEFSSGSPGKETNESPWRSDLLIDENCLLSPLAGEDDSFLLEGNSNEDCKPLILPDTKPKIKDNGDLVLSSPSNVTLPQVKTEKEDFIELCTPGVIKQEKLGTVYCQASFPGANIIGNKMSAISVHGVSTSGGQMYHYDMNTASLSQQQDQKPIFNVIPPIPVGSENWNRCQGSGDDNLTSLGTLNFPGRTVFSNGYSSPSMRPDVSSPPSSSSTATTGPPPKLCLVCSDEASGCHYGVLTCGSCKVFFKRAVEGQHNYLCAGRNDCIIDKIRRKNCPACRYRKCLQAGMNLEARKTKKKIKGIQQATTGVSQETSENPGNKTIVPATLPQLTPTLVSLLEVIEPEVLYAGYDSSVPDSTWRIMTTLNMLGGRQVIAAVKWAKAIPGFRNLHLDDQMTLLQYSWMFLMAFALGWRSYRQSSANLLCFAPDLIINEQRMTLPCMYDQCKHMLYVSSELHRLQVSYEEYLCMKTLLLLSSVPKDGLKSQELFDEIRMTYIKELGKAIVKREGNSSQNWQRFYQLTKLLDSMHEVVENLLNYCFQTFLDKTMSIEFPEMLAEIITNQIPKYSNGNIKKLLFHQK

[6] = molecular target: Glucocorticoid receptor (Homo sapiens) (UniProt P04150); assay: GR-EFC Redistribution (AID 451; calls by dose curve; note: potency is the fitted concentration of half-maximal effect); settings: CHO-K1 GR-EFC translocation, beta-gal luminescence, 2 h
In short: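 CHO-K1 cells expressing nuclear EA and GR-ED fragments of b-gal; compounds titrated up to 46 uM final, 2 h at 37 C. GR nuclear translocation read as complemented b-gal luminescence after 1 h RT detection.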

[7] = molecular target: Mitogen-activated protein kinase 10 (Mus musculus) (UniProt Q61831); assay: JNK3 AlphaScreen Assay (AID 530); settings: JNK3 lysate, c-Jun phosphorylation; series mostly up to 57.1 µM;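 note: kinase came from lysate of stimulated human HepG2 cells; signal reports phosphorylation of biotinylated GST-cJun 1-79 at Ser73 with 10 µM ATP; % is set by controls: 0 for no effect and ±100 for the full control effect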
In short: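 qHTS format: compounds tested as titrations against IL-1beta/TNF-alpha-activated HepG2 lysate JNK3 with biotin-GST-cJun substrate and 10 uM ATP at room temperature. Loss of anti-phospho-cJun AlphaScreen signal indicates inhibition.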

[8] = molecular target: 3',5'-cyclic-AMP phosphodiesterase 4B (Homo sapiens) (UniProt Q07343); assay: qHTS Assay for Inhibitors of PDE-IV (AID 607; active = well fitted activation curve with a large enough effect in the main read-out, with a control signal flat, not every such curve was filed as active; note: % of control where 0% means no effect); settings: HEK293 ACTOne CNG channel cells, membrane potential fluorescence; series mostly up to 22.9 µM
Sequence of 3',5'-cyclic-AMP phosphodiesterase 4B (Homo sapiens) (Q07343 whole entry, looked up): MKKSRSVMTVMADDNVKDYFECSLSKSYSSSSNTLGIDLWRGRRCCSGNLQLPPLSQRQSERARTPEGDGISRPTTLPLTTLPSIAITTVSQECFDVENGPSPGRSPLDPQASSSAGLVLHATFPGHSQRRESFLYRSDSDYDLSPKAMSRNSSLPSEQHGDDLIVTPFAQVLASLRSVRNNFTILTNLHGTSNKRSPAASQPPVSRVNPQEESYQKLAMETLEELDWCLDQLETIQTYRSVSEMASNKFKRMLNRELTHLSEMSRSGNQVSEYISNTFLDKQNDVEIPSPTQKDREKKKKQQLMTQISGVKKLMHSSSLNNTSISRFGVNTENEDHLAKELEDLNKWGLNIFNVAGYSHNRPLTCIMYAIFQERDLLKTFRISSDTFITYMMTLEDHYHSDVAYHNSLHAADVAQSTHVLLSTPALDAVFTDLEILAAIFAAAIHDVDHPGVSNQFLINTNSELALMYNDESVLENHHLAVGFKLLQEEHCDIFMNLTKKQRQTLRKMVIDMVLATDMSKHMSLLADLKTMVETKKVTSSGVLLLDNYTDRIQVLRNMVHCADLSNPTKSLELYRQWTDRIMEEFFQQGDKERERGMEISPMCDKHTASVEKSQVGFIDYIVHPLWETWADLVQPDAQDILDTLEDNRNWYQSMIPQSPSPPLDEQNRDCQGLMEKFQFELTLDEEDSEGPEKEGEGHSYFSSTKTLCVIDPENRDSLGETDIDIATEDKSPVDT
In short: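 Cell-based read-out of cAMP via a modified cyclic nucleotide-gated channel and membrane potential dye (535/590 nm) in HEK293 cells expressing PDE4 endogenously. Compounds tested up to 22.9 uM final; 100 uM RO 20-1724 reference.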

[9] = Primary qHTS for small molecule stabilizers of the endoplasmic reticulum resident proteome: Secreted ER Calcium Modulated Protein (SERCaMP) assay (AID 1508630; active = well fitted curve in the direction sought with a large enough effect; an effect the other way counts as inactive or inconclusive; note: % is set by controls: 0 for no effect and ±100 for the full control effect); settings: SH-SY5Y GLuc-SERCaMP (Gaussia luciferase released on ER calcium loss) secretion, thapsigargin, luminescence; series mostly up to 38.4 µM
In short: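 GLuc-SERCaMP-expressing SH-SY5Y cells, pretreated 16 h with compound, are challenged with thapsigargin to empty ER calcium stores; after 4 h, coelenterazine is added directly to the medium and luminescence is imaged.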

[10] = molecular target: Cytochrome P450 3A4 (Homo sapiens) (UniProt P08684); assay: qHTS Assay for Activators of Cytochrome P450 3A4 (AID 885; active = well fitted curve in the direction sought with a large enough effect; an effect the other way counts as inactive or inconclusive; note: nearly all actives have a fitted effect of over 65% in size); settings: recombinant CYP3A4, Luciferin-PPXE luminescence, 60 min; series mostly up to 57.1 µM
Sequence of Cytochrome P450 3A4 (Homo sapiens) (P08684 whole entry, looked up): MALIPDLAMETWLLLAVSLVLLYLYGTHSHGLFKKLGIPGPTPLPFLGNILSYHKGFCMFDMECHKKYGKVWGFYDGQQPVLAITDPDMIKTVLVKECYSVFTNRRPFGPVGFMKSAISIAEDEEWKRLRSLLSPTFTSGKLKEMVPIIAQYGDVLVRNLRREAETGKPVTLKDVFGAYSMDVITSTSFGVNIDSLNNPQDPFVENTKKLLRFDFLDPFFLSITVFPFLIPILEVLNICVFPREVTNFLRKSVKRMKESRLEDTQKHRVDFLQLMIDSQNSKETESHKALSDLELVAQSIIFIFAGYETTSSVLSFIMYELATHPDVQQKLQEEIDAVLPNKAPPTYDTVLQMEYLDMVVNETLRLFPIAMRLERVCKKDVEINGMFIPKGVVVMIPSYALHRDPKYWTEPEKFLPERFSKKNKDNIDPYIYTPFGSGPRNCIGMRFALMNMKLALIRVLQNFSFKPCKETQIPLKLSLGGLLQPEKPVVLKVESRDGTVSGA
In short: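 Signal was normalized against complete inhibition by 57 uM ketoconazole. The reaction used 20nM CYP3A4 with 25uM Luciferin-PPXE, 10-min compound preincubation and a 60-min NADPH-supported step at RT.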

COCCn1c(=O)c(-c2ccc(OC)cc2)nc2cnc(Oc3ccc(OC)cc3)nc21
inactive: Potency [1] > 11.4 µM | activity change, negative = inhibition [2] -20.1% | activity change, negative = inhibition [3] 18% | activity, negative = inhibition [4] -7.21% | Potency [5] > 9.22 µM | Potency [6] > 46 µM | Potency [7] | Potency [8] | outcome [9]

COc1ccc(-c2nc3cnc(OC)nc3n(Cc3ccc(F)cc3)c2=O)cc1
inactive: Potency [1] > 11.4 µM | activity change, negative = inhibition [2] 8.95% | activity change, negative = inhibition [3] -6.96% | activity, negative = inhibition [4] 5.66% | Potency [5] > 9.22 µM | Potency [7] | outcome [9]

COc1ccc(-n2c(=O)c(-c3ccc(F)cc3)nc3cnc(OC)nc32)cc1
inactive: Potency [1] > 11.4 µM | activity change, negative = inhibition [2] -6.43% | activity change, negative = inhibition [3] 8.51% | activity, negative = inhibition [4] -13.4% | Potency [5] > 9.22 µM | Potency [6] > 46 µM | Potency [7] | Potency [8] | Potency [10] | outcome [9]

O=c1c(-c2ccc(F)cc2)nc2cnc(Nc3ccccc3)nc2n1C1CC1
inactive: Potency [1] > 11.4 µM | activity change, negative = inhibition [2] -14% | activity change, negative = inhibition [3] -2.3% | activity, negative = inhibition [4] -3.65% | Potency [5] > 9.22 µM | Potency [6] > 46 µM | Potency [7] | Potency [8] | outcome [9]

COCCn1c(=O)cnc2cnc(OCc3ccccc3)nc21
inactive: Potency [1] > 11.4 µM | activity change, negative = inhibition [2] -3.32% | activity change, negative = inhibition [3] -3.92% | activity, negative = inhibition [4] 3.06% | Potency [5] > 9.22 µM | Potency [6] > 46 µM | Potency [7] | Potency [8] | Potency [10] | outcome [9]

COc1cccc(Cn2c(=O)c(-c3ccc(F)c(F)c3)nc3cncnc32)c1
inactive: Potency [1] > 11.4 µM | activity change, negative = inhibition [2] -5.97% | activity change, negative = inhibition [3] -0.724% | activity, negative = inhibition [4] 2.07% | Potency [5] > 9.22 µM | Potency [6] > 46 µM | Potency [8] | outcome [9]

COc1ncc2nc(C)c(=O)n(C[C@H]3CCCO3)c2n1
inactive: Potency [1] > 11.4 µM | activity change, negative = inhibition [2] -6.08% | activity change, negative = inhibition [3] -9.08% | activity, negative = inhibition [4] -2.46% | Potency [5] > 9.22 µM | Potency [6] > 46 µM | Potency [7] | Potency [8] | outcome [9]

Cc1noc(C)c1C(=O)N1CCC[C@@]2(CCN(c3ccccn3)C2)C1
inactive: Potency [1] > 11.4 µM | activity change, negative = inhibition [2] -5.91% | activity change, negative = inhibition [3] -10.2% | activity, negative = inhibition [4] -3.33% | Potency [6] > 46 µM | Potency [7] | Potency [8] | outcome [9]

COc1cccc(Cn2c(=O)c(-c3cccc(Cl)c3)nc3cncnc32)c1
inactive: Potency [1] > 11.4 µM | activity change, negative = inhibition [2] -20.4% | activity change, negative = inhibition [3] -10.8% | activity, negative = inhibition [4] -8.57% | Potency [5] > 9.22 µM | Potency [6] > 46 µM | Potency [8] | outcome [9]

COc1cccc(Cn2c(=O)c(-c3cccs3)nc3cnc(Nc4ccccc4)nc32)c1
inactive: Potency [1] > 11.4 µM | activity change, negative = inhibition [2] -5.18% | activity change, negative = inhibition [3] -18.8% | activity, negative = inhibition [4] -0.21% | Potency [5] > 9.22 µM | Potency [6] > 46 µM | Potency [7] | Potency [8] | outcome [9]

O=C(c1ccco1)N1CCC2(CCN(Cc3cc(C(F)(F)F)cc(C(F)(F)F)c3)CC2)CC1
inactive: Potency [1] > 11.4 µM | activity change, negative = inhibition [2] -1.98% | activity change, negative = inhibition [3] 2.65% | activity, negative = inhibition [4] 0.499% | Potency [6] > 46 µM | Potency [7] | Potency [8] | outcome [9]

COc1ncc2nc(-c3ccc(Cl)cc3)c(=O)n(CCc3ccccc3)c2n1
inactive: Potency [1] > 11.4 µM | activity change, negative = inhibition [2] -3.59% | activity change, negative = inhibition [3] -9.46% | activity, negative = inhibition [4] 1.11% | Potency [5] > 9.22 µM | Potency [6] > 46 µM | Potency [7] | Potency [8] | outcome [9]

COc1ccc(NC(=O)N2CC3(CCN(C(=O)c4cccc(F)c4)CC3)C2)cc1
inactive: Potency [1] > 11.4 µM | activity change, negative = inhibition [2] -7.57% | activity change, negative = inhibition [3] -1.23% | activity, negative = inhibition [4] 0.388% | Potency [6] > 46 µM | Potency [7] | Potency [8] | outcome [9]

COc1ncc2nc(-c3cc(F)cc(F)c3)c(=O)n(Cc3cccs3)c2n1
inactive: Potency [1] > 11.4 µM | activity change, negative = inhibition [2] 14.2% | activity change, negative = inhibition [3] -10.4% | activity, negative = inhibition [4] 4.55% | Potency [5] > 9.22 µM | Potency [6] > 46 µM | Potency [7] | Potency [8] | outcome [9]

COc1ncc2nc(-c3ccc(F)cc3)c(=O)n(C[C@H]3CCCO3)c2n1
inactive: Potency [1] > 11.4 µM | activity change, negative = inhibition [2] 3.08% | activity change, negative = inhibition [3] -6.14% | activity, negative = inhibition [4] -1.31% | Potency [5] > 9.22 µM | Potency [6] > 46 µM | Potency [7] | Potency [8] | outcome [9]

COc1ccc(NC(=O)N2CC[C@@]3(CCCN(C(=O)c4cccc(F)c4)C3)C2)cc1
inactive: Potency [1] > 11.4 µM | activity change, negative = inhibition [2] -11.4% | activity change, negative = inhibition [3] 6.04% | activity, negative = inhibition [4] -0.331% | Potency [6] > 46 µM | Potency [7] | Potency [8] | outcome [9]
